VP16 counter – VP16 counterscreen qHTS for inhibitors of ROR gamma transcriptional activity. Drosophila S2 Gal4-VP16 UAS-luciferase, luminescence, 20 h. actives 3.5% (n = 310,000). AID 2546, 2010. Potency, µM (highest dose often 53.6 µM), for the others: top-dose activity, negative = inhibition, actives largely listed as inhibitors;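 further: Gal4-VP16 expression switched on by copper sulfate through the metallothionein promoter; nearly all actives have a fitted effect of over 50% in size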
RORg inh – qHTS for inhibitors of ROR gamma transcriptional activity; Drosophila S2 Gal4-RORgamma UAS-luciferase reporter, 20 h; Potency, µM (doses to about 53.6 µM), for inactives: at the highest dose activity change, negative = inhibition, most hits filed as inhibitors; actives 5.4% (n = 310,000); AID 2551, 2010; further: nearly all actives have a fitted effect of over 60% in size
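Compounds are pin-transferred onto Drosophila Schneider cells expressing a copper-inducible Gal4–ROR gamma transactivation domain fusion. After 1 hr, copper sulfate is added to 700 uM final; luciferase is read 20 hr later.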
TDP1 cell noCPT – qHTS for Inhibitors of human tyrosyl-DNA phosphodiesterase 1 (TDP1): qHTS in cells in absence of CPT | DT40 Tdp1-/- hTDP1 cells, no CPT, ATP luminescence, 48 h | actives 15% (n = 420,000) | AID 686978, 2013 | Potency, µM (top dose mostly 46.2 µM), for the others: at the highest dose activity change, negative = growth inhibition, usual class: inhibitors; further: nearly all actives have a fitted effect of over 55% in size
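Chicken DT40 Tdp1-/- cells complemented with human TDP1, screened without camptothecin (DMSO vehicle only), 400 cells/well. Compounds pin-transferred, cells incubated at 37 °C for at least 48 hr. Growth read as ATP-dependent luminescence (CellTiter-Glo, 30 min at RT).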
TDP1 cell CPT – qHTS for Inhibitors of human tyrosyl-DNA phosphodiesterase 1 (TDP1): qHTS in cells in presence of CPT; chicken DT40 Tdp1-/-;hTDP1 cells + 20 nM CPT, ATP luminescence, 48 h; actives 12% (n = 420,000); Potency, µM (doses to about 46.2 µM), without a hit: top-dose activity change, negative = growth inhibition, hits mostly inhibitors; further: nearly all actives have a fitted effect of over 55% in size
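Chicken DT40 Tdp1-/- cells complemented with human TDP1, 400 cells/well, exposed to compounds plus 20 nM camptothecin for at least 48 h at 37 C; viability read as ATP content by CellTiter-Glo luminescence.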
TDP1 inh – qHTS Assay for Inhibitors of Tyrosyl-DNA Phosphodiesterase (TDP1); AID 485290, 2010; actives 0.28% (n = 350,000); recombinant TDP1, AlphaScreen DNA substrate cleavage; Potency, µM (series often up to 130 µM), for the others: top-dose activity change, negative = inhibition, actives largely listed as inhibitors; further: nearly all actives have a fitted effect of over 40% in size
Target sequence (Q9NUW8 whole entry, looked up): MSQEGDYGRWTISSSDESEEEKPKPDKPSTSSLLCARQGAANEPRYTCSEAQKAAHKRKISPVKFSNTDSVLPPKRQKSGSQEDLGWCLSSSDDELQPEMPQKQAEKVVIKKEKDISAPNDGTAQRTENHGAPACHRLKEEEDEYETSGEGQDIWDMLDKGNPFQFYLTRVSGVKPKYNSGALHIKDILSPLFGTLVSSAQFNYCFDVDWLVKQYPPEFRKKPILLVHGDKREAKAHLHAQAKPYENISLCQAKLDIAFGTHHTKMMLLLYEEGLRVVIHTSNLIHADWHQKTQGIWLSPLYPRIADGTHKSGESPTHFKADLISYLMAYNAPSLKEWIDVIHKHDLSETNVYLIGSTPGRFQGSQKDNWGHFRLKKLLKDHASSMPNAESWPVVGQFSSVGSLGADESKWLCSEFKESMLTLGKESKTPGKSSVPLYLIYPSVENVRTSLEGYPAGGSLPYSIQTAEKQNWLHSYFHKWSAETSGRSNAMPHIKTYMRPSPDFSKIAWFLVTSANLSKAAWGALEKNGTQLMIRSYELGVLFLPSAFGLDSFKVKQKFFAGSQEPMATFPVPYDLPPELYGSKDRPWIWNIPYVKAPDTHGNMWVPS
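Enzyme-compound mixtures sat 15 min at room temperature, followed by a 5 min reaction with 15 nM final substrate and 10 min with AlphaScreen beads. Recombinant human Tdp1 was used at 1 nM final.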
Active calls of the source: *. Sampled rows, rich in hits. Any-hit rate of the full collection: about 19%. The call rests on the fitted dose curve; in most records, active means well fitted curve in the direction sought with a large enough effect; inconclusive means small, poorly fitted or top-dose-only effect, or another doubt; inactive means no such curve, though single readings can be large; an effect the other way counts as inactive or inconclusive. On the % scale 0 is the no-effect control and ±100 the full control effect; potency means the concentration at half of the fitted maximal effect.

For CC(=O)c1cccc(NC(=O)CN(c2ccc(C)cc2)S(=O)(=O)c2cccc3nonc23)c1 the results were VP16 counter 7.4%, RORg inh 10.5%, TDP1 cell noCPT inconclusive, TDP1 cell CPT inconclusive and TDP1 inh 3.1%.
Screening S=C(Nc1ccc(Nc2ccccc2)cc1)NC1CCCCCC1 returned VP16 counter inconclusive, RORg inh 1.26µM*, TDP1 cell noCPT 16.4µM*, TDP1 cell CPT 23.1µM* and TDP1 inh 8.1%.
`Cc1cccc(C(=O)N(CCc2ccccc2)Cc2ccccc2)c1[N+](=O)[O-]` gave VP16 counter 1.0%, RORg inh 17.1%, TDP1 cell noCPT 7.31µM*, TDP1 cell CPT 10.3µM* and TDP1 inh 1.1%.
CCN(CC)c1ccc(NC(=O)CN2CCN(S(=O)(=O)c3cc(Cl)ccc3OC)CC2)cc1 was read as VP16 counter -0.7%, RORg inh 34.8%, TDP1 cell noCPT 16.4µM*, TDP1 cell CPT inconclusive and TDP1 inh 16.3%.
CCOC(=O)/C(C#N)=C/c1ccc(N2CCN(C)CC2)cc1 was read as VP16 counter -12.4%, RORg inh -7.4%, TDP1 cell noCPT 9.2%, TDP1 cell CPT 5.2% and TDP1 inh 2.7%.
`c1ccc(CCCOCCC2CO2)cc1` (configuration not stated) gave VP16 counter 1.4% and RORg inh 3.1%.
For COC(=O)[C@]1(Cc2ccccc2)N[C@H](CN(C)C(=O)Nc2ccc(OC)cc2)[C@@H]2C(=O)N(C)C(=O)[C@@H]21 the results were TDP1 cell noCPT 8.8%, TDP1 cell CPT 8.6% and TDP1 inh 1.9%.
Screening CCOc1cccc(CNc2ccc(O)cc2)c1OCc1ccccc1Cl returned VP16 counter -3.6%, RORg inh -0.8%, TDP1 cell noCPT 11.6µM*, TDP1 cell CPT 13µM* and TDP1 inh 8.5%.
Screening O=C(COc1ccccc1F)N1CCCc2ccccc21 returned VP16 counter 0.4%, RORg inh 1.3%, TDP1 cell noCPT -0.9% and TDP1 cell CPT -5.2%.
`O=C(N/N=C/c1ccc(-c2ccccc2[N+](=O)[O-])o1)[C@H]1C[C@@H]1c1ccccc1` gave VP16 counter 11.2µM*, RORg inh inconclusive, TDP1 cell noCPT inconclusive, TDP1 cell CPT 16.4µM* and TDP1 inh 2.7%.
COc1cc2c(NC3CCN(C(C)C)CC3)nc(N3CCCN(C)CC3)nc2cc1OCCOCCN(C)C was read as TDP1 cell noCPT 14.1µM* and TDP1 cell CPT 7.08µM*.
For CCOc1ccc(C(=O)Nc2c3c(nn2C(C)(C)C)CSC3)cc1OCC the results were VP16 counter -1.4%, RORg inh 12.9%, TDP1 cell noCPT -3.0%, TDP1 cell CPT -28.7% and TDP1 inh 0.0%.
For CCCCn1cnc2c(=O)[nH]c(N)nc21 the results were TDP1 cell noCPT -22.9%, TDP1 cell CPT -5.3% and TDP1 inh 4.1%.
Screening O=S(=O)(N(Cc1ccccc1)[C@H](CO)Cc1ccccc1)N(Cc1ccccc1)[C@H](CO)Cc1ccccc1 returned TDP1 cell noCPT inconclusive, TDP1 cell CPT inconclusive and TDP1 inh -1.3%.
For COC(=O)c1ccc(NS(=O)(=O)c2ccc3[nH]c4c(c3c2)CCCCC4)cc1 the results were TDP1 inh 7.4%.
`O=C(Cc1cccc(F)c1F)NC1CCCN(Cc2ccc(Cl)cc2)C1` (configuration not stated) gave VP16 counter -8.0%, RORg inh 4.6%, TDP1 cell noCPT inconclusive and TDP1 cell CPT inconclusive.
Screening COc1ccc(C2N=C(N)N=C(N)N2c2ccc(C)cc2)cc1 (configuration not stated) returned VP16 counter 7.1%, RORg inh 20.0%, TDP1 cell noCPT inconclusive, TDP1 cell CPT 6.51µM* and TDP1 inh 4.2%.
Screening COc1ccc(CCCc2nnc(SCC(=O)Nc3cccc(C)c3)o2)cc1C returned TDP1 cell noCPT inconclusive and TDP1 cell CPT -25.5%.
O=C(NNc1ccccn1)C(c1ccccc1)c1ccccc1 was read as VP16 counter -7.5%, RORg inh -21.2%, TDP1 cell noCPT 11.6%, TDP1 cell CPT 9.0% and TDP1 inh 2.4%.
For N#Cc1nc(COc2ccc(-c3ccccc3)cc2)oc1N1CCC(C(N)=O)CC1 the results were TDP1 cell noCPT 17.8µM*, TDP1 cell CPT 12.6µM* and TDP1 inh 3.6%.
`O=C(Nc1ccccc1)[C@@H]1CC=C[C@@H]2CCN(Cc3ccc(Cl)c(Cl)c3)C(=O)[C@@H]21` gave TDP1 cell noCPT 18.4µM* and TDP1 cell CPT inconclusive.
Screening CCCCCCC(=O)N(O)C1CC(=O)N(Cc2ccccc2)C1=O (configuration not stated) returned VP16 counter -77.6%, RORg inh 10µM*, TDP1 cell noCPT 13µM*, TDP1 cell CPT 13µM* and TDP1 inh 8.4%.
For CCCCn1cc(S(=O)(=O)c2ccc(Cl)cc2)c(=O)c2cc(F)c(N3CCCCC3)cc21 the results were TDP1 cell noCPT 11.6µM*, TDP1 cell CPT 11.6µM* and TDP1 inh 1.2%.
For CC(C)Nc1nc(NCCOc2ccccc2Cl)c2sc(-c3ccccc3)cc2n1 the results were TDP1 cell noCPT 6.51µM* and TDP1 cell CPT 6.51µM*.
`O=C(CCS(=O)(=O)c1ccccc1)N(CCCN1CCOCC1)c1nc2ccccc2s1` gave TDP1 cell noCPT 3.66µM*, TDP1 cell CPT 5.17µM* and TDP1 inh 5.6%.
Screening CCOCCCn1c(SCC(=O)Nc2ccccc2)nc2ccccc2c1=O returned VP16 counter -15.3%, RORg inh 38.7%, TDP1 cell noCPT inconclusive and TDP1 cell CPT inconclusive.
COc1coc(C(O)CN)cc1=O (configuration not stated) was read as VP16 counter 0.6%, RORg inh 45.0%, TDP1 cell noCPT -4.5%, TDP1 cell CPT -7.3% and TDP1 inh 5.3%.
`CCc1nnc(NC(=O)c2ccc(N(C)S(=O)(=O)c3ccccc3)cc2)s1` gave VP16 counter 1.2%, RORg inh inconclusive, TDP1 cell noCPT -21.7%, TDP1 cell CPT -26.7% and TDP1 inh 5.2%.
For Cc1ccc(Nc2nnc(SCc3cc(=O)n4ccsc4n3)s2)c(C)c1 the results were VP16 counter -2.4%, RORg inh -2.3%, TDP1 cell noCPT inconclusive, TDP1 cell CPT -28.4% and TDP1 inh 1.0%.

High-throughput results: PubChem, National Center for Advancing Translational Sciences (NCATS)
